From PubChem BioAssay
PNC assembly inh = inhibitors of perinucleolar compartment assembly. PC3M PTB-GFP, PNC prevalence imaging, 16 h; hits give low values. activity change (PNC), negative = inhibition, % at 10 µM. hit rate 3.1% among 140,000. AID 2417;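 active = readout at or below -70, meaning at least 70% loss of cells showing the perinucleolar compartment, a nuclear body marking cancer cells; inconclusive = readout between -30 and a set limit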;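 note: plate controls were DMSO wells for no effect and camptothecin positive control wells for full effect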
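Compounds are pinned in duplicate onto adhered PC3M cells stably expressing GFP-tagged PTB and incubated 16 h at 37 C. Cells are then fixed, nuclei stained with Hoechst, and PNC-positive cells counted.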
ALDH1A1 inh = inhibitors of human aldehyde dehydrogenase 1A1. hit rate 7.3% among 220,000. AID 1030. P00352. Purified ALDH1A1, NADH fluorescence, propionaldehyde substrate. Potency, µM (top dose mostly 75.3 µM), for the others: at the highest dose activity, negative = inhibition, most hits filed as inhibitors;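 note: potency is the fitted concentration of half-maximal effect; plate controls were no enzyme wells and a reference inhibitor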
Target sequence (P00352 whole entry, looked up): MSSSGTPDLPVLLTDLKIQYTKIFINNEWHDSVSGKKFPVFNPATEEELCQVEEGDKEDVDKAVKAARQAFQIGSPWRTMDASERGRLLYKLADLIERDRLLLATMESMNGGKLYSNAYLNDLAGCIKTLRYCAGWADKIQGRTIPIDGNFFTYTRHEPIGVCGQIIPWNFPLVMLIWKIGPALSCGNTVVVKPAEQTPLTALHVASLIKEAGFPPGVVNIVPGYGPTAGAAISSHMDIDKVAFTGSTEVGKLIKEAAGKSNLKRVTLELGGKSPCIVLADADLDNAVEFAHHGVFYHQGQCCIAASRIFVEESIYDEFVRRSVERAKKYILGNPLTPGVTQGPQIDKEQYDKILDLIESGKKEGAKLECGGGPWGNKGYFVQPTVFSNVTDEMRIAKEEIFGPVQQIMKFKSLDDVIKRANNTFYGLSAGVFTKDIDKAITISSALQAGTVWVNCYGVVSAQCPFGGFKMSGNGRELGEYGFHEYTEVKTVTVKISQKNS
Lamin A splicing = changes lamin A minigene splicing in HeLa cells; HeLa LMNA splicing GFP/RFP minigene ratio, 48 h; Potency, µM (doses to about 46.1 µM), for the others: top-dose ratio change, negative = inhibition, most hits filed as inhibitors; hit rate 0.01% among 200,000; active = well fitted inhibition curve with a large enough effect in the signal ratio, with a control signal flat, not every such curve was filed as active; inconclusive = small, poorly fitted or top-dose-only effect, or effect the other way, or a change in a side signal; the % refers to the signal ratio; note: potency is the fitted concentration of half-maximal effect
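S3 HeLa cells stably expressing lamin A-EGFP splicing minigene plus DsRed2, 600 cells/well, 48 h compound exposure at 37C. Laser-scanning cytometry; analysed as GFP (500-530 nm)/RFP (575-640 nm) total intensity ratio; 0.5% DMSO vehicle.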
HPGD block = HPGD (human) dehydrogenase inhibition; AID 894; purified HPGD, NADH fluorescence kinetic, PGE2 substrate; Potency, µM, inactives show at the highest dose activity change, negative = inhibition, hits mostly inhibitors; hit rate 4.3% among 150,000; note: potency is the fitted concentration of half-maximal effect
Target sequence (P15428 whole entry, looked up): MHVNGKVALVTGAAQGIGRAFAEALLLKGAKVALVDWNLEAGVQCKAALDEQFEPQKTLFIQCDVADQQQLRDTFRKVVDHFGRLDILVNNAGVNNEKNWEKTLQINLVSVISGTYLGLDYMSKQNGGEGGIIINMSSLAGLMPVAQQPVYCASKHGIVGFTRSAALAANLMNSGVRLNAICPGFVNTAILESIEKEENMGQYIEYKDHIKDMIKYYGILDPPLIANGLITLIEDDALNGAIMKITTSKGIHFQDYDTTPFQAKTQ
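20 nM HPGD preincubated 15 min at room temperature with compound in 50 mM Tris-HCl pH 8, 0.01% Tween 20. Started with 1 mM NAD+ and 30 uM prostaglandin E2; NADH fluorescence (360/450 nm) read 5 times over 30-s intervals, last minus first.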
ALOX12 inhib = 12-hLO (ALOX12) enzyme inhibition | Potency, µM (series often up to 57.1 µM), for the others: at the highest dose activity change, negative = inhibition, usual class: inhibitors | purified 12-hLO, xylenol orange hydroperoxide absorbance | hit rate 0.12% among 150,000 | AID 1452 | P18054; active = well fitted inhibition curve with a large enough effect; inconclusive = small, poorly fitted or top-dose-only effect; note: potency is the fitted concentration of half-maximal effect; nearly all actives have a fitted effect of over 55% in size
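Lipoxygenase turnover measured by absorbance at 573 and 405 nm after Fe-XO development. Human 12hLO 150 nM, arachidonate 40 uM, pH 7.0 Hepes buffer with detergent; 15 min compound preincubation, 30 min reaction.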
* marks the source's active call; other numbers are inactive results; u = inconclusive; x = not tested or not shown; [ ] = remark or other dose. An excerpt weighted towards active compounds, which were near 10% of everything screened. Unless noted, calls come from the whole dose curve; as a rule, active = well fitted inhibition curve with a large enough effect (not every such curve was filed as active); inconclusive = small, poorly fitted or top-dose-only effect, or another doubt; inactive = no such curve, though single readings can be large or run the other way. Unless noted, % is set by controls: 0 for no effect and ±100 for the full control effect.

SMILES	PNC assembly inh	ALDH1A1 inh	Lamin A splicing	HPGD block	ALOX12 inhib
COc1ccc(N=C2NC(=O)C(CC(=O)NCCc3ccc(OC)c(OC)c3)S2)cc1 (configuration not stated)	x	11.2µM*	-7.0%[46 µM]	x	x
O=c1nc2ccccc2c2n1CC(CN1CCN(c3ccccc3)CC1)N2 (configuration not stated)	x	2.7%	x	x	x
Cc1ccc(N2C(S)=C(C#N)C(=O)NC2c2cccs2)cc1 (configuration not stated)	-113.9*	2.9%	u	22.4µM*	u
CC(C)=CCC/C(C)=C/CO/N=C1/C[C@@H](O)[C@@H](O)[C@@H]2[C@@H]3C(=O)N(Cc4ccccc4)C(=O)[C@H]3CC[C@H]12	x	1.5%[13.5 µM]	x	x	x
CCOc1cc2c(cc1C=O)OC(C)C2 (configuration not stated)	x	25.1µM*	x	x	x
OCCNCCOc1ccccc1-c1ccccc1	10.7	-12.1%	-6.5%	3.0%	3.5%
COCCNCCCCOc1ccc(C)cc1[N+](=O)[O-]	u	2.82µM*	-3.4%	-8.2%	-3.3%
O=C(CCN1CCCCC1)NNC(=S)NC(=O)c1ccc(Br)cc1	x	28.2µM*	x	x	x
CCn1c(N)c(C(N)=O)sc1=S	-5.7	8.91µM*	11.7%	u	-2.6%
CCN(CC)CCCn1c(=S)[nH]c2cc(OC)c(OC)cc2c1=O	u	17.3%	-4.6%	-1.5%	4.2%
CCOc1ccc(C(c2c(NC(=O)c3ccccc3)sc(C)c2C)N2CCN(C)CC2)cc1 (configuration not stated)	-80.7*	u	u	u	-10.8%
O=C(CCSCCC(=O)NCc1cccs1)NCc1cccs1	u	-12.9%	4.9%	-4.2%	3.3%
CCOC(=O)c1sc(N(C)C(C)=O)nc1C	24.6	-9.7%	22.6%	2.3%	5.2%
N#Cc1c(-c2ccccc2)nc(SCC(=O)Nc2ccccc2)[nH]c1=O	30.6	-1.8%	-4.0%	-24.9%	0.3%
CCOc1ccc(OCc2ccc(C(=O)N3CCOCC3)cc2)cc1	23.1	3.55µM*	u	15.8µM*	-0.9%
Cc1ccc(CCNC(=O)c2ccc(CSCc3ccc(C)cc3)o2)cc1	x	x	-25.6%[46 µM]	x	x
O=C(NCC(c1ccco1)S(=O)(=O)c1cccs1)c1ccc(Cl)cc1 (configuration not stated)	x	x	7.3%[46 µM]	x	x
Brc1ccccc1-c1nnc(CSc2nnnn2-c2ccccc2)o1	35.2	10µM*	-2.1%	15.8µM*	-0.3%
CCOC(=O)c1c(C)c(C(=O)NCCOC)c(C)n1CC	8.6	0.4%	9.7%	8.91µM*	2.1%
COc1ccc(C(=O)NCc2nnc(SCC(=O)N3CCc4ccccc43)n2Cc2ccccc2)cc1	-100.3*	u	5.3%	-17.2%	-0.9%
CC(=O)Nc1ccc(S(=O)(=O)Nc2nc3ccccc3nc2N2CCCC2)cc1	-6.3	11.2µM*	4.0%	-20.7%	-9.2%
CC(C)c1nnc(SCC(=O)Nc2ccc3c(c2)OCO3)n1C	-100.0*	3.5%	2.9%	-8.1%	-2.9%
COc1ccc(OC)c(CNC(=O)c2nn(C)c3c2CS(=O)(=O)c2ccccc2-3)c1	x	x	-3.0%[46 µM]	x	x
CCOC(=O)c1[nH]c(C)c(C(=O)OCC(=O)N2CC(=O)Nc3ccccc32)c1C	6.1	-15.2%	-11.1%	15.8µM*	-0.3%
Fc1ccc(-n2ncc3c(N4CCC(Cc5ccccc5)CC4)ncnc32)cc1	x	x	-24.6%[46 µM]	x	x
SMILES	PNC assembly inh	ALDH1A1 inh	Lamin A splicing	HPGD block	ALOX12 inhib
O=C1C2=CC[C@@H]3C(=O)N(c4ccc(F)cc4F)C(=O)[C@H]3[C@H]2[C@H](O)[C@H]2O[C@H]12	x	-5.6%[13.5 µM]	x	x	x
CCC(C)c1ccc(O[C@@H]2O[C@H](CO)[C@@H](O)[C@H](O)[C@H]2NC(C)=O)cc1 (some centres not stated)	x	-22.4%	x	-12.6%	x
CC(=O)c1ccc(Sc2nnnn2-c2ccccc2)c([N+](=O)[O-])c1	-6.2	15.8µM*	u	-16.0%	2.5%
C#CCNc1nc(CC)nc2c1nnn2Cc1ccccc1F	-14.0	7.94µM*	2.0%	x	-3.2%
Cc1noc(C)c1-c1nccc(NCc2cccnc2)n1	x	-1.0%	-15.6%	-8.5%	-2.5%
O=C(CSc1nnnn1-c1ccccc1)CSc1nnnn1-c1ccccc1	10.0	3.16µM*	-8.3%	-16.3%	3.2%
CC(C)c1ccc(NC(=O)CSc2n[nH]c(=O)n2-c2ccc3c(c2)OCCO3)cc1	x	11.2µM*	x	x	x
CCOC(=O)N/N=C/c1c(C)nn(-c2cccc(C(F)(F)F)c2)c1Cl	-83.1*	16.2%	u	-18.6%	-0.9%
C=CC1CO1 (configuration not stated)	x	14.1%	x	0.9%	-1.2%
CCOc1ccccc1NC(=O)CCS(=O)(=O)c1ccc2c(c1)oc(=O)n2C	x	x	7.0%[46 µM]	x	x
O=C(CCCc1nc(-c2ccccc2)no1)Nc1cccnc1	-8.6	-4.2%	u	-3.8%	-5.2%
O=C(OCc1ccccc1)c1cn(-c2ccccc2)nc1-c1ccncc1	-2.2	20µM*	1.5%	u	-3.9%
O=C1C=C(Nc2ccc(Cl)cc2)CC(c2ccc(Cl)cc2)C1 (configuration not stated)	4.2	-6.7%	-4.2%	31.6µM*	-1.1%
CC1(C)OC(=O)C(=NNc2ccccc2)C(=O)O1	-7.8	15.8µM*	11.6%	-23.0%	-4.4%
O=C(N/N=C/c1c(O)n(-c2ccccc2Cl)c(=O)c2ccccc12)c1cccnc1	x	14.1µM*	x	x	x
CC1=C(C(=O)Nc2ccccc2C(F)(F)F)C(c2sccc2C)NC(=S)N1 (configuration not stated)	x	4.47µM*	u	x	x
CCOC(=O)/C(C#N)=C\c1cc(C)n(-c2ccccc2)c1C	u	u	u	-14.7%	-14.4%
CC1(C)OC(c2ccccc2)=C/C(=C/C=Nc2ccccc2)O1	-23.7	4.47µM*	-8.4%	-13.3%	-5.5%
COc1ccc2[nH]cc(CCNc3cc(-c4ccc(C(=O)N(C)C)cc4)ncn3)c2c1	x	-2.8%	-3.4%	x	x
O=S(=O)(CCc1ccccc1)c1nnnn1-c1ccccc1	x	7.6%	x	-2.4%	x
CN(C)c1ccc(/C=N/n2cnn(Cc3ccccc3Cl)c2=S)cc1	x	u	-6.4%[46 µM]	x	x
Cc1ccc(C)c(N2CCN(C(=O)c3cc4c(=O)n(Cc5cccnc5)ccc4nc3C)CC2)c1	x	x	4.4%[46 µM]	x	x
O=C(NCCCN1CCOCC1)c1ccc(-n2c(=O)c(=O)[nH]c3ccccc32)cc1	x	8.9%	x	-2.5%	-1.3%
CCc1nnc(NC(=O)CSc2nccn2-c2cccc(C)c2C)s1	8.5	15.8µM*	u	-16.4%	-3.4%
COc1ccccc1OCc1nnc(SCC(=O)c2cc(Cl)ccc2OC)o1	u	-4.8%	-13.1%	u	-6.1%
CCOc1ccc(S(=O)(=O)N(C(=O)c2ccco2)c2cc3sc(=O)oc3c3ccccc23)cc1	60.0	u	-0.8%	-29.2%	u
COC(=O)Cn1c(=O)c2c(nc3n2CCN3c2ccc(F)cc2)n(C)c1=O	x	x	14.9%[46 µM]	x	x
COC(=O)c1ccc(NC(=O)CN2CCCN(Cc3ccc(Cl)cc3)S2(=O)=O)cc1	x	x	-6.7%[46 µM]	x	x
